ChEMBL document CHEMBL4513146, “CO-ADD screening of Karazin Kharkiv National University (Ukraine) compounds”
Measured potencies and affinities stand elsewhere.

Tested on: Escherichia coli
Conditions: Concentration 32 ug.mL-1;; ASSAY_TEST Inhibition of Bacterial Growth; detection method Absorption (OD600); MEDIA CAMHB; plate type 384well; NBS; CORNING #3640; time 18 hr

First: Cc1ccc(N(Cc2cccc(C)c2)S(=O)(=O)c2cccn3c(C)nnc23)cc1
Second: Cc1ccccc1CN(c1ccc(C(C)C)cc1)S(=O)(=O)c1cccn2c(C)nnc12
The Inhibition of the first is lower: -15.69% for the first, -1.18% for the second.

Compared with `CCCCc1ccc(NC(=O)Cn2nc3ccc(-c4ccc(C)c(C)c4)nn3c2=O)cc1`, `Cc1ccc(NC(=O)Cn2nc3ccc(-c4ccc(Cl)cc4)nn3c2=O)cc1F` is lower in Inhibition: -1.54% for the first, -3.59% for the second.

Going from `CCc1ccc(NC(=O)Cn2nc3n(Cc4cccs4)c(=O)c4sccc4n3c2=O)cc1` to `CCc1cccc(C)c1NC(=O)Cn1nc2ccc(SCc3ccc(Cl)cc3)nn2c1=O`, the Inhibition falls from 5.1% to -10.21%.

Going from `O=C(CSc1nnc2ccc(C(=O)NCc3ccccc3)cn12)Nc1ccccc1Br` to `CCOc1ccc(-n2ccn3c(SCC(=O)NCc4ccccc4Cl)nnc3c2=O)cc1`, the Inhibition falls from -1.34% to -5.16%.

Compared with `CCOC(=O)c1ccccc1NC(=O)Cn1nc2c(Oc3ccc(C)cc3)nccn2c1=O`, `COc1ccc(-c2cc3c4nn(CC(=O)Nc5ccccc5OC)c(=O)n4ccn3n2)cc1` is higher in Inhibition: -17.92% for the first, -1.9% for the second.

Compared with `CCc1ccc(N(Cc2ccccc2F)S(=O)(=O)c2cccn3c(CC)nnc23)cc1`, `COc1ccc(N(Cc2cc(F)cc(F)c2)S(=O)(=O)c2ccc3nnc(C)n3c2)cc1` is lower in Inhibition: 1.03% for the first, -2.53% for the second.

First: Cc1cc2nn(CC(=O)Nc3ccc4c(c3)OCCO4)c(=O)n2c(Nc2ccccc2C)n1
Second: CCc1ccccc1NC(=O)Cn1nc2cc(C)nc(Nc3ccc(F)c(C)c3)n2c1=O
The Inhibition of the first is higher: -1.19% for the first, -1.7% for the second.

Compared with `N#Cc1ccc(NC(=O)Cn2nc3c(SCc4ccc(Cl)cc4)nccn3c2=O)cc1`, `Cc1ccc(NC(=O)Cn2nc3c(SCc4ccc(Cl)cc4)nccn3c2=O)c(C)c1` is lower in Inhibition: -2.23% for the first, -3.69% for the second.

Compared with `O=C(Cn1nc2ccc(Sc3ccccc3)nn2c1=O)Nc1ccc(F)c(Cl)c1`, `Cc1ccc(-c2cc3c4nn(CC(=O)NCc5ccc(Cl)cc5)c(=O)n4ccn3n2)cc1C` is higher in Inhibition: -2.75% for the first, 6.43% for the second.

Going from `CC(=O)c1ccc(N2CCN(C(=O)CCc3nnc4c5cc(-c6ccccc6)nn5ccn34)CC2)cc1` to `O=C(Cn1nc2c3cc(-c4ccccc4)nn3ccn2c1=O)N1CCCc2ccccc21`, the Inhibition falls from 2.66% to 2.28%.

Compared with `COc1ccc(NC(=O)CSc2nc3ccccc3n3c(C(C)C)nnc23)c(OC)c1`, `CCC(Sc1nnc2c(=O)n(-c3cccc(OC)c3)ccn12)C(=O)Nc1cc(C)ccc1C` (stereo unspecified) is higher in Inhibition: -5.84% for the first, -5.33% for the second.

First: CC(=O)c1cccc(NC(=O)Cn2nc3c(N4CCN(c5ccccc5C)CC4)nccn3c2=O)c1
Second: CCC(C)NC(=O)CSc1nnc2c(=O)n(Cc3ccc(F)cc3)ccn12 (stereo unspecified)
The Inhibition of the first is higher: 2.22% for the first, -9% for the second.

Going from `CCN(CCCNC(=O)CCc1nnc2ccc(-c3ccccc3)nn12)c1ccccc1` to `Cc1ccc(N(CC(=O)OC(C)(C)C)S(=O)(=O)c2ccc3nnc(C)n3c2)cc1`, the Inhibition falls from 4.87% to -3.61%.
